Each structure is given as a SMILES string. Values without a mark were called inactive. Results filed as inconclusive are left out. Active and inactive are the calls of the source. Unless noted, calls come from the whole dose curve; as a rule, active = well fitted curve in either direction with a large enough effect (not every such curve was filed as active); inconclusive = small, poorly fitted or top-dose-only effect, or another doubt; inactive = flat fitted curve, though single readings scatter.

Assay [1] concerns the target Lysosomal acid glucosylceramidase (Homo sapiens) (UniProt P04062). The assay can be described thus: Glucocerebrosidase-p2 (AID 348; in the data active = potency below about 10 µM; note: potency is the fitted concentration of half-maximal effect). Conditions: purified GBA, blue fluorogenic substrate, 40 min. The procedure, abridged: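 Normal human glucocerebrosidase (0.2 nM) with blue fluorogenic substrate (80 uM final) in citrate/phosphate pH 5.9 with 10mM sodium taurocholate, 0.01% tween-20; 40 min RT, NaOH/glycine stop; fluorescence Ex 365/Em 440; AC50 from a titration from 0.6 nM upwards.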

Assay [2] in a line: AP1 Signaling Pathway (AID 357).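 Note: ME-180 reporter cells stimulated with EGF at its EC50 level; % is set by controls: 0 for no effect and ±100 for the full control effect.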 Conditions: ME-180 AP-1-bla reporter, EGF-induced, beta-lactamase ratio, 5 h; at 7.69 µM (top of the series) unless noted. In short, it runs like this:
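Titration-series screen for positive or negative modulators of EC50 EGF-induced signaling in ME-180 cells carrying an AP-1-driven beta-lactamase reporter. After 5 hours at 37 degrees Celsius, CCF4 460nm/530nm emission ratio gave %Activity; AC50 values derived.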

Assay [3] addresses Cytochrome P450 1A2 (Homo sapiens) (UniProt P05177). The assay can be described thus: p450-cyp1a2 (AID 410; calls by dose curve; note: potency is the fitted concentration of half-maximal effect;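 for activity change, negative = inhibition: -100% = full effect of reference inhibitor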). Conditions: recombinant CYP1A2, luciferin-ME demethylation, luminescence; series mostly up to 11.4 µM. The procedure, abridged:
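20nM CYP1A2, 100uM Luciferin-ME (=Km), 100mM KPO4; cpd 10 min RT; +NADPH regen, 60 min RT; stop/detect 20 min; luminescence. Normalized to furafylline 57 uM = full inhibition.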

The nature of assay [4]: NFAT Signaling Pathway (AID 444).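 Note: carbachol stimulus at about its EC50 of 1 µM final; % is set by controls: 0 for no effect and ±100 for the full control effect.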 Conditions: Jurkat NFAT-bla M1, carbachol, beta-lactamase ratio, 5 h; at 7.69 µM (top of the series) unless noted. In short, it runs like this:
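Jurkat cells with NFAT-driven β-lactamase reporter and co-expressed M1 receptor, stimulated with carbachol (final 1 uM, ~EC50), compound titration, 5 h at 37 °C. CCF4 loaded 1 h at RT; 460/530 nm ratio gave %activity and AC50.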

A short description of assay [5]: Stat Signaling Pathway (AID 446).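 Note: ME-180 cervical cancer cells given 40 pM IL-6 alongside compound; SIE-controlled beta-lactamase reporter measured as 460/530 nm FRET emission ratio; % is set by controls: 0 for no effect and ±100 for the full control effect.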 Conditions: ME-180 (cervical carcinoma) SIE beta-lactamase reporter, IL-6 stimulated, 5 h; at 7.69 µM (top of the series) unless noted. The procedure, abridged: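 Compound effects on IL-6-induced STAT reporter activity were measured in ME-180 cells. After overnight culture, cells were co-treated with 40 pM IL-6 for 5 hrs before beta-lactamase substrate loading at room temperature.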

Assay [6] addresses Glucocorticoid receptor (Homo sapiens) (UniProt P04150). As to the kind of experiment: GR-GFP Redistribution (AID 450;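 active = compounds whose dose series gives a full or clear partial fitted curve of increased nuclear translocation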; note: potency is the fitted concentration of half-maximal effect). Conditions: U2OS GR-GFP nuclear translocation, laser cytometry, 2 h.
Assay [7] shares this target. As to the kind of experiment: GR-EFC Redistribution (AID 451; calls by dose curve; note: potency is the fitted concentration of half-maximal effect). Conditions: CHO-K1 GR-EFC translocation, beta-gal luminescence, 2 h. The procedure, abridged:
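CHO-K1 cells expressing nuclear EA and GR-ED fragments of b-gal; compounds titrated up to 46 uM final, 2 h at 37 C. GR nuclear translocation read as complemented b-gal luminescence after 1 h RT detection.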

Assay [8] deals with Mitogen-activated protein kinase 10 (Mus musculus) (UniProt Q61831). As to the kind of experiment: JNK3 AlphaScreen Assay (AID 530).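 Note: kinase came from lysate of stimulated human HepG2 cells; signal reports phosphorylation of biotinylated GST-cJun 1-79 at Ser73 with 10 µM ATP; % is set by controls: 0 for no effect and ±100 for the full control effect.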 Conditions: JNK3 lysate, c-Jun phosphorylation; series mostly up to 11.4 µM. In short, it runs like this:
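HepG2 lysate (IL-1b/TNFa pre-activated) + biotin-GST-cJun 1-79 + anti-pSer73 cJun; cpd titration, 15 min RT; ATP 10 uM start; Tris pH 7.6, MgCl2, DTT, vanadate; beads in EDTA buffer; AlphaScreen.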

The target of assay [9] is 3',5'-cyclic-AMP phosphodiesterase 4B (Homo sapiens) (UniProt Q07343). As to the kind of experiment: qHTS Assay for Inhibitors of PDE-IV (AID 607; active = well fitted activation curve with a large enough effect in the main read-out, with a control signal flat, not every such curve was filed as active; note: % of control where 0% means no effect). Conditions: HEK293 ACTOne CNG channel cells, membrane potential fluorescence; series mostly up to 22.9 µM. The procedure, abridged: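 ACTOne HEK293 cells carry a modified cAMP-gated CNG channel and express endogenous PDE4; plated 1000 cells/well, compounds up to 22.9 uM final. Membrane-potential dye fluorescence (ex 535/em 590) was read; parental cells received 10 uM forskolin + 100 uM RO 20-1724.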
Sequence of 3',5'-cyclic-AMP phosphodiesterase 4B (Homo sapiens) (Q07343 whole entry, looked up): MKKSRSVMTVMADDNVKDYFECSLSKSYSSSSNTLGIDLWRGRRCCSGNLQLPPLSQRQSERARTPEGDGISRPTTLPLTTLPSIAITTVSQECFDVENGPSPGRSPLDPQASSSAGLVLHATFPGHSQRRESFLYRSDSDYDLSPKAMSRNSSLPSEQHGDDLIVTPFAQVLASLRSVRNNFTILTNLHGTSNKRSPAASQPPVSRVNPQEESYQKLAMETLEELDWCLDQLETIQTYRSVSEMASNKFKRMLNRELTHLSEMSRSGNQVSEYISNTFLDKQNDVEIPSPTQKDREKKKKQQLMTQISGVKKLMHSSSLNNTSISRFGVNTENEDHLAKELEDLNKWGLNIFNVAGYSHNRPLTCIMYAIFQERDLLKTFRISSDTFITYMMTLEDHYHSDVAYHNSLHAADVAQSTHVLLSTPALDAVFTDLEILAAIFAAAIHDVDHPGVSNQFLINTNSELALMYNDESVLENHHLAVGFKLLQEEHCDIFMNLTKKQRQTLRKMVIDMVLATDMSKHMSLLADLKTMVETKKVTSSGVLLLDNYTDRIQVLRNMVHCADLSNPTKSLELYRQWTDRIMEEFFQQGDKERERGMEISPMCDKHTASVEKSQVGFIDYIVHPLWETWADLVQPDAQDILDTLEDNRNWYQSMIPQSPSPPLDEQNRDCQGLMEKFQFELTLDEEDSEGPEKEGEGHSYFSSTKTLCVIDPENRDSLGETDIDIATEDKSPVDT

Sequence of Lysosomal acid glucosylceramidase (Homo sapiens) (P04062 whole entry, looked up): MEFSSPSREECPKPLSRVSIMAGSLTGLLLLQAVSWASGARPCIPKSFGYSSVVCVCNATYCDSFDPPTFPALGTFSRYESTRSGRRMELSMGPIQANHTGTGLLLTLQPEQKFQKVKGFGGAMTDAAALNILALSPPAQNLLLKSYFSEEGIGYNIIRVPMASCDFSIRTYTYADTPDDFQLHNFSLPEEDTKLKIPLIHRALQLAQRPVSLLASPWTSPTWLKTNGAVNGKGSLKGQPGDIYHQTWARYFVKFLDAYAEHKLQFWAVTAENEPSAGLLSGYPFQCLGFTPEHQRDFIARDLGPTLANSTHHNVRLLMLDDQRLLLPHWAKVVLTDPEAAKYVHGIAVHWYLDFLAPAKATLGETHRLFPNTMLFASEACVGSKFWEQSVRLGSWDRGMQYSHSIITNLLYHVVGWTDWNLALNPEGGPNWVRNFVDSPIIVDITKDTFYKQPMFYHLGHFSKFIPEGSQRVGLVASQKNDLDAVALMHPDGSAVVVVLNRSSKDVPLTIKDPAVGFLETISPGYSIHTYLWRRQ
Sequence of Cytochrome P450 1A2 (Homo sapiens) (P05177 whole entry, looked up): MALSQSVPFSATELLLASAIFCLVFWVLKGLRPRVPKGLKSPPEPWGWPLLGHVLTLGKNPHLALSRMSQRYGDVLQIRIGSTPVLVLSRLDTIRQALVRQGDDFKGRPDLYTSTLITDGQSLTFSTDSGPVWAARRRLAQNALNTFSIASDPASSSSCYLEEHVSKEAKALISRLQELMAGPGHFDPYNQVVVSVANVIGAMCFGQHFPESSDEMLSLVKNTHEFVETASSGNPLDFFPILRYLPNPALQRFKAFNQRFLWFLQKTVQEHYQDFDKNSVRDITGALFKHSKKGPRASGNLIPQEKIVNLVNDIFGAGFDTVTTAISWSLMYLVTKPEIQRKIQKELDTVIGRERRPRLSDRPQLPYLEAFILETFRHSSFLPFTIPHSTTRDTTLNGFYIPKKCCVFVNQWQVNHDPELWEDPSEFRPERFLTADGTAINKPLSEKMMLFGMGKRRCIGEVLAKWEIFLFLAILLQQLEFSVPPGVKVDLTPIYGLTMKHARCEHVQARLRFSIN
Sequence of Glucocorticoid receptor (Homo sapiens) (P04150 whole entry, looked up): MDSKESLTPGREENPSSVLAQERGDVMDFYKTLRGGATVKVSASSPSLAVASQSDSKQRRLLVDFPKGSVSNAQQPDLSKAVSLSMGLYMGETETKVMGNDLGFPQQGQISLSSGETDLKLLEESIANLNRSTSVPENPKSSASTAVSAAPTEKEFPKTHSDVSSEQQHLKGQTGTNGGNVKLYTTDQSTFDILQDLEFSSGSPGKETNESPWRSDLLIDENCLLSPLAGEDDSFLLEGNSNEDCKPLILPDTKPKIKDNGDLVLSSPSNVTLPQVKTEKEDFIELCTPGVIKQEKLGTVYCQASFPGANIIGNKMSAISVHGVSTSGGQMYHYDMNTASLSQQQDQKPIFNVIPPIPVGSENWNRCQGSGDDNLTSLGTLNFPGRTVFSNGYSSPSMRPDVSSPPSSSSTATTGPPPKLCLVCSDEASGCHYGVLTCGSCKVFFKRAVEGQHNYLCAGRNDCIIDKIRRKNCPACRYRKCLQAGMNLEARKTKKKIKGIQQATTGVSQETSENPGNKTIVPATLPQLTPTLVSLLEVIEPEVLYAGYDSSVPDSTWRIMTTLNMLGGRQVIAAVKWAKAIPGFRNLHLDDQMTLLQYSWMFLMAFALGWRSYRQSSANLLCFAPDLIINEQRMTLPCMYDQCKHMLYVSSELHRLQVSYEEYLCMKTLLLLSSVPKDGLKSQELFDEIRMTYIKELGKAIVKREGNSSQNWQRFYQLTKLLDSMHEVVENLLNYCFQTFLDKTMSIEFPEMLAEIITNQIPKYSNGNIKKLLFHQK

Take `O=CN1CCN(C[C@H](O)CN2CCCCC2)CC1`: the Potency was above 11.4 µM in [1], above 46 µM in assay [6] and above 9.22 µM in assay [7]. For the same compound, the figures for the activity change, negative = inhibition in assay [2], in assay [3] and in assay [4] were 9%, -17.6% [at 2.29 µM] and -4.36%, respectively. Moreover, the activity, negative = inhibition in assay [5] was 8.12%. For the same compound, the Potency entry in [8] and in [9] was “inactive” throughout.

Regarding `COc1ccc(CN[C@H](C)C(=O)O)cc1`, the Potency in assay [1] was above 11.4 µM; in assay [6], above 46 µM; in assay [7], above 9.22 µM. Moreover, the values for the activity change, negative = inhibition in [2] and in [4] were -9.23% and -12%, respectively. Besides, the Potency entry in [3], in assay [8] and in [9] was “inactive” throughout. Besides, the activity, negative = inhibition in assay [5] was 2.1%.

As to `O=C(O)C[C@H](Cc1ccccc1Cl)C(=O)O`, the values for the Potency in assay [1], in assay [6] and in assay [7] were above 11.4 µM, above 46 µM and above 9.22 µM, respectively. In addition, the activity change, negative = inhibition is -0.0824% in assay [2] and -7.65% in [4]. In addition, the Potency result in assay [3], in assay [8] and in [9] was “inactive” throughout. The activity, negative = inhibition in assay [5] is 13.9%.

As for `O=C(O)CCNc1ccccc1C(=O)O`, the Potency in assay [1] was above 11.4 µM; in assay [6], above 46 µM; in assay [7] it was above 9.22 µM. The results for the activity change, negative = inhibition in assay [2] and in [4] were -0.595% and 4.52%, respectively. Besides, the Potency entry in [3], in assay [8] and in assay [9] was “inactive” in each case. Moreover, the activity, negative = inhibition in [5] is 6.23%.

Take `C[N+](C)(C)CCCSc1nc2ccccc2[nH]1`: the Potency in [1] is above 11.4 µM; in [6], above 46 µM; in assay [7], above 9.22 µM. For the same compound, the values for the activity change, negative = inhibition in assay [2] and in [4] were -2.62% and -15.2%, respectively. For the same compound, the Potency result in assay [3], in assay [8] and in assay [9] was “inactive” in each case. Also, the activity, negative = inhibition in assay [5] was -0.948%.

Regarding `Nc1nc(=O)c2[nH]cnc2n1O`, the values for the Potency in [1], in [6] and in assay [7] were above 11.4 µM, above 46 µM and above 9.22 µM, respectively. Moreover, the activity change, negative = inhibition in [2] was 10.1%; in assay [4], -5.74%. Further, the Potency result in assay [3], in [8] and in assay [9] was “inactive” throughout. Besides, in [5], the activity, negative = inhibition is 7.15%.

Turning to `C[C@]12CCC3c4ccc(OCC(=O)O)cc4CCC3C1CCC2=O` (stereo partly specified), the Potency in [1] is above 11.4 µM; in assay [6] it was above 46 µM; in assay [7] it was above 9.22 µM. Besides, the figures for the activity change, negative = inhibition in [2], in [3] and in [4] were 6.42%, 0.7% [at 2.29 µM] and -1.29%, respectively. Also, the activity, negative = inhibition in assay [5] was 9.48%. The Potency result in assay [8] and in assay [9] was “inactive” each time.

With `C[C@H]1CCCC2(CC[N+](C)(CCC[N+](C)(C)C)CC2)C1` (stereo partly specified), the Potency in [1] is 11.6 µM; in assay [6], above 46 µM; in assay [7], above 9.22 µM. The activity change, negative = inhibition in assay [2] was 14.2%; in assay [4], -5.86%. Further, the Potency entry in [3], in [8] and in assay [9] was “inactive” in each case. Besides, in assay [5], the activity, negative = inhibition was 1.53%.

On to `CCN=C(N)CSS(=O)(=O)O`, for which the Potency was above 11.4 µM in [1], above 46 µM in [6] and above 9.22 µM in assay [7]. In addition, the activity change, negative = inhibition was 9.8% in assay [2] and -7.3% in assay [4]. The Potency entry in assay [3], in assay [8] and in [9] was “inactive” each time. For the same compound, the activity, negative = inhibition in [5] is -20%.

`CC(C)(C[C@@]1(C)NC(=O)NC1=O)OCc1ccccc1`: the Potency in assay [1] is above 11.4 µM; in assay [6], above 46 µM; in [7] it was above 9.22 µM. For the same compound, the activity change, negative = inhibition is -2.92% in assay [2], -12.1% [at 2.29 µM] in assay [3] and -0.038% in assay [4]. In assay [5], the activity, negative = inhibition was 0.608%. Also, the Potency entry in [8] and in assay [9] was “inactive” each time.

Turning to `O=C(C[N+]1(c2ccccc2)CCOCC1)c1ccccc1`, the Potency in assay [1] is above 11.4 µM; in assay [3], 3.98 µM (active); in assay [6] it was above 46 µM; in assay [7], above 9.22 µM. The activity change, negative = inhibition was -5.21% in assay [2] and 11.5% in [4]. The activity, negative = inhibition in assay [5] is -5.59%. Moreover, the Potency result in [8] and in assay [9] was “inactive” throughout.

Regarding `Clc1ccccc1C(Nc1cnccn1)Nc1cnccn1`, the Potency in assay [1] is above 11.4 µM; in [6], above 46 µM; in assay [7], above 9.22 µM. The activity change, negative = inhibition in [2] was 8.81%; in assay [3] it was -18% [at 2.29 µM]; in assay [4], 6.25%. The activity, negative = inhibition in [5] is -2.8%. Further, the Potency result in [8] and in assay [9] was “inactive” throughout.

Turning to `O=C(O)CNCCc1ccccc1`, the Potency in [1] was above 11.4 µM; in [6] it was above 46 µM; in assay [7], above 9.22 µM. In addition, the figures for the activity change, negative = inhibition in [2] and in assay [4] were 7.75% and -3.02%, respectively. The Potency entry in assay [3], in [8] and in assay [9] was “inactive” each time. In addition, the activity, negative = inhibition in [5] was 4.05%.

With `NCC(=O)Nc1ccccc1`, the Potency in [1] is above 11.4 µM; in assay [3] it was 2.51 µM (active); in [6], above 46 µM; in [7], above 9.22 µM. In addition, the activity change, negative = inhibition is 4.23% in assay [2] and 1.46% in [4]. Moreover, in assay [5], the activity, negative = inhibition is 4.18%. Besides, the Potency entry in assay [8] and in [9] was “inactive” in each case.

(Values after PubChem BioAssay (NCATS).)
